The source of these data is PubChem BioAssay (Tox21).

Test [1] in a line: qHTS assay to identify small molecule antagonists of the thyroid receptor (TR) signaling pathway (AID 743065). Note: nearly all actives have a fitted effect of over 55% in size. Note: potency is the fitted concentration of half-maximal effect. An outline of the steps: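 Antagonism measured as loss of luciferase signal in GH3 cells stably carrying a TRE-luciferase reporter, co-treated with compound and T3 (1 nM final) for 23.5 h at 37 C. Viability was read in the same well by CellTiter-Fluor.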
For orientation: In qHTS, concentration-response curves come from the screen itself.

Test [2] can be described thus: qHTS assay to identify small molecule antagonists of the estrogen receptor alpha (ER-alpha) signaling pathway - cell viability counter screen (AID 743074; calls by dose curve; note: nearly all actives have a fitted effect of over 45% in size).
Test [3] deals with Estrogen receptor (Homo sapiens) (UniProt P03372). The test is described as follows: qHTS assay to identify small molecule agonists of the estrogen receptor alpha (ER-alpha) signaling pathway (AID 743075; calls by dose curve; note: potency is the fitted concentration of half-maximal effect).
Sequence of Estrogen receptor (Homo sapiens) (P03372 whole entry, looked up): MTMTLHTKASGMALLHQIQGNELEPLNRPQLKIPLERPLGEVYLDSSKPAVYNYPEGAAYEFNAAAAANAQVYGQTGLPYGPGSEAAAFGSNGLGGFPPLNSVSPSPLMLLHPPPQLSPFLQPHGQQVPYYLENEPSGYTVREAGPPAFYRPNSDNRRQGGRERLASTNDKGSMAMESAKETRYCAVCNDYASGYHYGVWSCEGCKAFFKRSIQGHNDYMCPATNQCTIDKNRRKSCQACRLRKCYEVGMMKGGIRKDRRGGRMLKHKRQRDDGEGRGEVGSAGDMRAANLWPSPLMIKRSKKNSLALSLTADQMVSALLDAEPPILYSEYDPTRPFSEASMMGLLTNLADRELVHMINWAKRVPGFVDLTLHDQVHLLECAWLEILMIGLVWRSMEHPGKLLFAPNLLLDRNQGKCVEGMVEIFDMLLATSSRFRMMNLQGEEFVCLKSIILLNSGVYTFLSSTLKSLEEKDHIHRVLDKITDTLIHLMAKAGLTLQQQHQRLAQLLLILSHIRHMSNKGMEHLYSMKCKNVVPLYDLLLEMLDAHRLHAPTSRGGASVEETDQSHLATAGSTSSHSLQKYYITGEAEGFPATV
For test [4] the target is unchanged. The test is described as follows: qHTS assay to identify small molecule agonists of the estrogen receptor alpha (ER-alpha) signaling pathway using the BG1 cell line (AID 743079). Note: nearly all actives have a fitted effect of over 20% in size. Note: potency is the fitted concentration of half-maximal effect. The following applies: BG1Luc4E2 cells, ERE-luciferase agonist, 22 h.
A short description of test [5]: qHTS assay to identify small molecule antagonists of the estrogen receptor alpha (ER-alpha) signaling pathway using the BG1 cell line (AID 743080; calls by dose curve;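 note: BG1 cells stimulated with 17beta-estradiol alongside compound; nearly all actives have a fitted effect of over 25% in size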; note: potency is the fitted concentration of half-maximal effect). An outline of the steps:
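BG1Luc4E2, endogenous ER-alpha, 4xERE-luc; 5 d charcoal-stripped FBS, phenol red free; 24 h plating; cpd + 17beta-estradiol 21.5 h, 37 C/5% CO2; CellTiter-Fluor viability 30 min, then ONE-Glo luciferase 30 min RT.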

Test [6] is described as follows: qHTS assay to identify small molecule antagonists of the estrogen receptor alpha (ER-alpha) signaling pathway using the BG1 cell line - cell viability counter screen (AID 743081).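 Note: compound given together with 17beta-estradiol as the ER stimulus; nearly all actives have a fitted effect of over 45% in size.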
The target in the next test is Aromatase (Homo sapiens) (UniProt P11511). The test is described as follows: qHTS assay to identify aromatase inhibitors (AID 743083). Note: nearly all actives have a fitted effect of over 55% in size. Note: potency is the fitted concentration of half-maximal effect.
Sequence of Aromatase (Homo sapiens) (P11511 whole entry, looked up): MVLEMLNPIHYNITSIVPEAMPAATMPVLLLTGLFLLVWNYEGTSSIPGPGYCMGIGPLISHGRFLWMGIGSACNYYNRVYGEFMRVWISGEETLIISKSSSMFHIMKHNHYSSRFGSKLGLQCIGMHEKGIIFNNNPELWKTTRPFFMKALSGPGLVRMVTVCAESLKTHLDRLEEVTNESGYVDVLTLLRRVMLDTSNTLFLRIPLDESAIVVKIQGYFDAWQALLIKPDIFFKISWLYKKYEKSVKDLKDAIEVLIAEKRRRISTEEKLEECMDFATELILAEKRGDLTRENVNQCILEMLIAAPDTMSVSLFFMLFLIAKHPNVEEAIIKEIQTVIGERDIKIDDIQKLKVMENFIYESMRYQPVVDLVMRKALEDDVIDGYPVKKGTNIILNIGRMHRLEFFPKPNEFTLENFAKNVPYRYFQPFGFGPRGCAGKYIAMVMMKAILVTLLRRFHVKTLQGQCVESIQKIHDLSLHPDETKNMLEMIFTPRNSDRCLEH
The nature of test [7]: qHTS assay to identify aromatase inhibitors - cell viability counter screen (AID 743084).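 Note: cells stimulated with testosterone during compound exposure; nearly all actives have a fitted effect of over 55% in size.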 Note: potency is the fitted concentration of half-maximal effect.
Test [8] concerns thyroid hormone receptor (rat, GH3 cells). The test is described as follows: qHTS assay to identify small molecule agonists of the thyroid receptor (TR) signaling pathway (AID 743066; calls by dose curve).
For test [9], the target named is Estrogen receptor (Homo sapiens) (UniProt P03372). Put plainly: qHTS assay to identify small molecule antagonists of the estrogen receptor alpha (ER-alpha) signaling pathway (AID 743069; active = well fitted curve in the direction sought with a large enough effect in the signal ratio in the repeat runs, not every such curve was filed as active; inconclusive = weak or mixed curves, or effect the other way; inactive = no such curve, though single readings can be large or run the other way; the % refers to the signal ratio; note: potency is the fitted concentration of half-maximal effect). The essentials:
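Fluorescence intensity from a beta-lactamase FRET substrate served as the read-out. Cells: HEK293 with stably integrated ER-alpha-UAS-bla reporter. Agonist 17beta-estradiol was co-added with compounds; incubation 18 hr at 37C, substrate 2 hr at room temperature.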

Where “and” joins values, the source holds several entries; their conditions need not be identical. Identical values can stand only once. Where a structure was tested more than once in an assay, its records may differ in their call. Calls of active or inactive are those of the source. Unless noted, calls come from the whole dose curve; as a rule, active = well fitted curve in the direction sought with a large enough effect in the repeat runs; inconclusive = weak or mixed curves; inactive = no such curve, though single readings can be large; an effect the other way counts as inactive or inconclusive.
% is set by controls: 0 for no effect and ±100 for the full control effect.

Take `CCC1(c2ccccc2)C(=O)N=C(O)NC1=O` (stereo not given): the Potency entry (in test [1]; in test [3]; in [5]; in test [6]; with Aromatase (Homo sapiens); in [7]) was “inactive” in each case. Besides, the compound was called inactive in test [2]. Further, the activation in test [4] (at 70.3 µM (top of the series)) was -3.61% (inactive).

Consider `O=C(Oc1ccc(Br)cc1)N1CCN2CCC1CC2`, for which the Potency result (in test [8]; in test [3]; in [6]; with Aromatase (Homo sapiens); in test [7]) was “inactive” in each case. In addition, the compound was classed as inactive in test [2]. The activation in test [4] (at 70.3 µM (top of the series)) is 1.03% (inactive).

For the compound `N#CCNCC#N`, the Potency result (in test [1]; in test [9]; in test [3]; in [5]; with Aromatase (Homo sapiens); in [7]) was “inactive” throughout. Besides, the result in [2] was inactive. In addition, the activation in test [4] (at 70.3 µM (top of the series)) was -9.97% (inactive).

For the compound `CC(=O)[C@H]1CC[C@H]2[C@@H]3CC[C@H]4C[C@H](O)CC[C@]4(C)[C@H]3C(=O)C[C@]12C`, the Potency result (in test [8]; in [3]; in test [5]; in test [6]; in the test with Aromatase (Homo sapiens); in test [7]) was “inactive” in each case. Besides, in test [2], the result was inactive. In addition, in test [4] (at 70.3 µM (top of the series)), the activation was 8.45% (inactive).

As to `CC1(C(=O)Nc2ccc(O)c(Cl)c2Cl)CCCCC1`, the Potency entry in [8] and in test [6] was “inactive” in each case. Moreover, in [2], the result was inactive.

`ClCC(Cl)(Cl)Cl`: the Potency result (in test [9]; in [3]; in test [5]; in test [6]; with Aromatase (Homo sapiens); in test [7]) was “inactive” each time. The compound was called inactive in [2]. Further, the activation in test [4] (at 95 µM (top of the series)) was 9.47% (inactive).

For the compound `CN1C(=S)CN=C(c2ccccc2)c2cc(Cl)ccc21`, the Potency entry (in test [8]; in test [3]; in test [6]; with Aromatase (Homo sapiens); in test [7]) was “inactive” throughout. Further, the outcome in [2] was inactive. Also, the Potency in [5] is 13.3 µM (active).

As for `CC(Oc1ccc(Oc2ncc(C(F)(F)F)cc2Cl)cc1)C(=O)O` (stereo not given), the Potency result in test [8], in test [3], in test [5], in test [6] and in [7] was “inactive” in each case. Further, in test [2], the call was inactive.

As to `COc1ccc2c(c1OC)CN1CCc3cc4c(cc3C1C2)OCO4` (stereo not given), the Potency result (in test [8]; in test [3]; in [5]; in [6]; with Aromatase (Homo sapiens); in test [7]) was “inactive” in each case. In addition, the compound was classed as inactive in test [2]. In [4] (at 32.5 µM (top of the series)), the activation was -4.85% (inactive).

As for `N#CCCC#N`, the Potency result (in [8]; in test [9]; in [3]; in test [5]; in test [6]; with Aromatase (Homo sapiens)) was “inactive” in each case. Also, the Potency entry in test [7] is “inactive”. Moreover, the compound was classed as inactive in test [2]. Also, the activation in test [4] (at 70.3 µM (top of the series)) was -3.68% (inactive).

In the case of `Clc1cccc(N2CCNCC2)c1`, the Potency entry (in test [8]; in test [9]; in test [3]; in [5]; in test [6]; with Aromatase (Homo sapiens)) was “inactive” throughout. For the same compound, the Potency result in test [7] is “inactive”. For the same compound, the compound was classed as inactive in test [2]. Besides, the activation in [4] (at 70.3 µM (top of the series)) is 10.2% (inactive).

As for `COc1cc(C[C@@H](C)N)c(OC)cc1C`, the Potency in [1] was 65.4 µM (active). In addition, the Potency entry (in test [9]; in test [5]; in test [6]; with Aromatase (Homo sapiens); in test [7]) was “inactive” in each case. Also, the result in test [2] was inactive.

On to `C=CCC1=C(C)[C@@H](OC(=O)[C@@H]2[C@@H](C=C(C)C)C2(C)C)CC1=O`, for which the Potency was 61.1 µM (active) in test [1] and 54.5 µM (active) in test [5]. Also, the compound was called inactive in test [2]. Besides, the Potency result in [3], in test [6] and in test [7] was “inactive” in each case.

In the case of `Cc1ccccc1CO[C@@H]1C[C@@]2(C(C)C)CC[C@]1(C)O2`, the Potency entry in test [8], in [6] and in test [7] was “inactive” throughout. Besides, in test [2], the compound was classed as inactive.

For the compound `CCOC(=O)/C=C(C)/C=C/C[C@@H](C)CCCC(C)C`, the Potency result (in test [1]; in test [3]; in [5]; in [6]; with Aromatase (Homo sapiens); in test [7]) was “inactive” each time. For the same compound, the Potency entry in test [9] is “inactive and 24.5 µM [inhibitor] (active)”. In addition, the compound was called inactive in test [2]. Further, the activation in test [4] (at 70.3 µM (top of the series)) was 19.2% (inactive) and -9.9% (inactive).

On to `C[C@]1(O)CC[C@H]2[C@@H]3CCC4=CC(=O)CC[C@]4(C)[C@@]3(F)[C@@H](O)C[C@@]21C`, for which, in test [2], the call was inactive. Moreover, the Potency entry (in test [6]; in the test with Aromatase (Homo sapiens); in test [7]) was “inactive” each time.

In the case of `Cc1ncc2n1-c1ccc(Cl)cc1C(c1ccccc1F)=NC2`, the Potency result (in [8]; in test [3]; in [6]; with Aromatase (Homo sapiens); in test [7]) was “inactive” throughout. In [5], the Potency is 11.9 µM (active).

On to `COc1cc(OC)nc(NC(=O)NS(=O)(=O)c2ncccc2OCC(F)(F)F)n1`, for which the Potency entry (in [9]; in test [3]; in test [5]; in [6]; with Aromatase (Homo sapiens); in [7]) was “inactive” throughout. Also, the call in test [2] was inactive.

For `O=C1CN=C(c2ccccc2)c2cc([N+](=O)[O-])ccc2N1`, the Potency result (in test [8]; in [9]; in [3]; in test [5]; in [6]; with Aromatase (Homo sapiens)) was “inactive” in each case. In addition, in test [7], the Potency entry is “inactive”. Besides, the outcome in test [2] was inactive. Further, in test [4] (at 70.3 µM (top of the series)), the activation was -1.51% (inactive).

For the compound `CCN(CC)C(=O)[C@@H]1C=C2c3cccc4[nH]cc(c34)C[C@H]2N(C)C1`, the Potency entry (in [8]; in test [5]; with Aromatase (Homo sapiens); in test [7]) was “inactive” in each case. Also, the outcome in [2] was inactive. The Potency result was “inactive and 8.49 µM [inconclusive] (active)” in test [3]; 0.944 µM (active) in [4]. In addition, the activation in test [4] (at 260 µM (top of the series)) was -12% (inactive).

Consider `CCOP(=S)(OCC)SCSP(=S)(OCC)OCC`, for which the Potency entry (in test [8]; in test [9]; in test [3]; in [5]; in [6]; in the test with Aromatase (Homo sapiens)) was “inactive” throughout. Also, the Potency result in test [7] is “inactive”. Also, the call in test [2] was inactive. Further, the Potency in test [4] is 38.6 µM (active).

Consider `COC(=O)C1=CCCN(C)C1`, for which the Potency result (in [9]; in test [3]; in test [5]; in [6]; with Aromatase (Homo sapiens); in test [7]) was “inactive” throughout. Also, the outcome in [2] was inactive. The activation in [4] (at 70.3 µM (top of the series)) was 0.989% (inactive).

As for `COc1cccc(C(=O)NN(C(=O)c2cc(C)cc(C)c2)C(C)(C)C)c1C`, the Potency result (in test [8]; with Aromatase (Homo sapiens)) was “inactive” throughout. Also, the compound was classed as inactive in test [2].

As to `CCCCOC(=O)c1ccccc1N`, the outcome in test [2] was inactive. Also, the Potency entry (in [6]; with Aromatase (Homo sapiens); in test [7]) was “inactive” in each case.

In the case of `CC(C)CC(N(C)C)C1(c2ccc(Cl)cc2)CCC1` (stereo not given), the Potency result (in [8]; in [6]; with Aromatase (Homo sapiens); in [7]) was “inactive” in each case. Further, the result in [2] was inactive.

In the case of `CCCSP(=O)(OCC)Oc1ccc(Br)cc1Cl` (stereo not given), the Potency entry in test [8], in test [6] and in test [7] was “inactive” throughout. The outcome in test [2] was inactive.

As to `CC(C)CC#N`, the Potency entry (in test [9]; in test [3]; in test [6]; with Aromatase (Homo sapiens); in test [7]) was “inactive” in each case. In addition, the result in test [2] was inactive. In test [4] (at 95 µM (top of the series)), the activation was 6.55% (inactive).

On to `C[C@H]1CCC[C@H](O)CCCCCc2cc(O)cc(O)c2C(=O)O1`, for which the Potency entry in [9] and in [6] was “inactive” throughout. In test [2], the result was inactive. Further, the Potency in test [3] was 848 nM [inconclusive] (active) and 175 nM [inconclusive] (active); in [5], 23.7 µM (active); in the test with Aromatase (Homo sapiens), 61.6 µM (active); in [7] it was 43.6 µM (active). In addition, the figures for the activation in test [4] (at 70.3 µM (top of the series)) and in [4] (at 95 µM (top of the series)) were -0.266% (active) and -52.7% (active), respectively.
